Screens deposited in PubChem BioAssay by NMMLSC.
Only some compounds are listed: those with a hit (about 0.93% of all), similar ones and a draw of the others.
AGP1-GFP MLPCN – modulators of AGP1-GFP expression in yeast TOR pathway, primary screen, cell-based, multiplex flow cytometry, S. cerevisiae, MLPCN library; 3 h; GFP as percent of DMSO wells; GFP response vs DMSO, % at 10 µM; 0.02% of 320,000 active; AID 2066, 2009;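 active = GFP response relative to DMSO above a set limit, near screen average plus 3 SD, cut at about 150% in these data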;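 also: median GFP channel fluorescence of the gated AGP1 strain per well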
MEP2-GFP yeast – modulators of MEP2-GFP levels in yeast, primary screen, S. cerevisiae, multiplex flow cytometry, MLPCN library; GFP response vs DMSO, % at 10 µM; S. cerevisiae MEP2-GFP strain, 3 h; 100% = DMSO control level; 0.51% of 330,000 active;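 active = GFP response versus DMSO above a set limit, roughly screen mean plus 3 SD, cut at about 180% in these data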;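 also: median GFP fluorescence of the barcode-gated MEP2-GFP cells per well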
LAP4 TOR yeast – modulators of LAP4-GFP expression in yeast, primary screen, S. cerevisiae, multiplex flow cytometry, MLPCN library; 3 h; median GFP as percent of DMSO wells; GFP response vs DMSO, % at 10 µM; 0.34% of 320,000 active;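 active = GFP response vs DMSO above a set limit, about the screen mean plus 3 SD, cut at about 150% in these data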
CIT2-GFP yeast – modulators of CIT2-GFP expression in yeast, primary screen, S. cerevisiae, GFP fusion, multiplex flow cytometry, MLPCN library | GFP response vs DMSO, % at 10 µM | AID 2029, 2009 | 0.065% of 320,000 active | S. cerevisiae CIT2-GFP strain, 3 h; 100 means same as DMSO wells;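 active = GFP response relative to DMSO above a set limit, near the screen mean plus 3 SD, cut at about 150% in these data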;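 also: ratio of well median GFP fluorescence to mean of DMSO wells on the plate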
RPL19A TOR yeast – RPL19A-GFP expression modulators in yeast, primary screen, cell-based, S. cerevisiae, multiplex flow cytometry, MLPCN; S. cerevisiae RPL19A-GFP strain, 3 h; active compounds read low; percent response vs DMSO, % at 10 µM; 0.3% of 330,000 active; AID 2025, 2009;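 active = percent response vs DMSO below 50%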;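 also: median channel GFP fluorescence of the barcoded RPL19A-GFP strain; lower means less RPL19A-GFP as with rapamycin TOR inhibition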
LAP4-GFP pick2 – LAP4-GFP expression modulators in yeast, confirmation, cell-based, second cherry pick, flow cytometry; shares compounds with LAP4 TOR yeast; S. cerevisiae LAP4-GFP strain, 3 h; GFP response vs DMSO, % at 10 µM; 20% of 590 active;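 active = GFP signal as percent of the solvent control above about 150%, meaning raised reporter expression, limit read from the data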
MEP2 cherry2 – modulators of MEP2-GFP levels in yeast, confirmation, S. cerevisiae, flow cytometry GFP, second cherry picks; shares compounds with LAP4 TOR yeast; S. cerevisiae MEP2-GFP strain, 3 h; GFP response vs DMSO, % at 10 µM; 10% of 590 active; AID 2622, 2010;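 active = GFP signal above 150% of the solvent control wells, that is a rise of more than half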;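 also: median channel GFP fluorescence of all gated yeast cells per well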
RPL19A GFP CP2 – RPL19A-GFP modulators in TOR pathway yeast, confirmation, cell-based, S. cerevisiae, flow cytometry, second cherry pick; 3% of 590 active; shares compounds with LAP4 TOR yeast; S. cerevisiae RPL19A-GFP strain, 3 h; active compounds read low; 100% means same as DMSO wells; GFP response vs DMSO, % at 10 µM;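 active = under 65% GFP response relative to DMSO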;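 also: median GFP channel fluorescence per well over the all cells gate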
CIT2-GFP pick2 – modulators of CIT2-GFP expression in yeast, confirmation, flow cytometry, second cherry pick, single plex. GFP response vs DMSO, % at 10 µM. shares compounds with LAP4 TOR yeast. S. cerevisiae CIT2-GFP strain, 3 h; DMSO control wells read 100%. 8% of 590 active;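 active = GFP response vs DMSO above about 150%, limit read from the data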;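 also: median green fluorescence per well over all gated yeast cells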
AGP1 GFP CP2 – AGP1-GFP expression modulators, hit retest, confirmation, cell-based, flow cytometry, S. cerevisiae, cherry pick set 2; AID 2643, 2010; S. cerevisiae AGP1-GFP strain, 3 h; shares compounds with LAP4 TOR yeast; 590 tested, under 10 active; percent response vs DMSO, % at 10 µM;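 active = over 150 percent of DMSO response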;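 also: median GFP channel fluorescence over all cells without mother daughter split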
s288c autofluor – compound autofluorescence in yeast s288c, dose response, artefact control for yeast TOR pathway GFP screen, s288c strain. shares compounds with LAP4 TOR yeast. S. cerevisiae s288c, 520 nm autofluorescence, flow cytometry, 3 h; active compounds read high; zero means same as solvent-only cells. fluorescence change (kMESF span) at 33 µM. 610 tested, under 10 active. AID 2757, 2010;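 active = fluorescence span over the dose series, or activity score, above about 33, limit read from the data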
A number is an active result; . = inactive.

SMILES	AGP1-GFP MLPCN	MEP2-GFP yeast	LAP4 TOR yeast	CIT2-GFP yeast	RPL19A TOR yeast	others
O=C(CCCOc1ccc(Cl)cc1Cl)N1CCC2(CC1)OCCO2	.	.	.	.	.
Cc1ccc(OC(F)F)c(N2C(=O)C3C4CCC(O4)C3C2=O)c1 (stereo unspecified)	.	.	.	.	.
NC1=C([N+](=O)[O-])C(c2ccc3c(c2)OCO3)c2c(c3ccccc3oc2=O)O1 (stereo unspecified)	.	.	.	.	.
CCN1CCN(c2ccc(N)cc2)CC1	.	.	.	.	.
CCC(Oc1cc(Cl)ccc1Cl)C(=O)N1CCC2(CC1)OCCO2 (stereo unspecified)	.	.	.	167	.	LAP4-GFP pick2=.;MEP2 cherry2=.;RPL19A GFP CP2=.;CIT2-GFP pick2=.;AGP1 GFP CP2=.
O=C(O)c1ccccc1-c1ccc(C=C2C(=O)N(c3ccccc3)C(=S)N(c3ccccc3)C2=O)o1	.	.	.	.	.
C=C1[C@@H](OC(C)=O)[C@]23C[C@@H]1[C@@H](OC(C)=O)CC2[C@]12C4C[C@H]3[C@H]1N(CC)C[C@]4(C)CC[C@@H]2O (stereo partly specified)	.	.	.	.	.
Cc1[nH]c2ccccc2c1C(=O)C(=O)N1CC2CC(C1)c1cccc(=O)n1C2 (stereo unspecified)	.	.	.	.	.
C=C1C(O)[C@@H]2O[C@]3(CC[C@H](/C=C/C(C)[C@@H]4CC(C)=CC5(O[C@H](C[C@@](C)(O)C(=O)O)CCC5O)O4)O3)CC[C@H]2O[C@@H]1C(O)CC(C)[C@H]1OC2(CCCCO2)CCC1C (stereo partly specified)	.	.	267	.	.	LAP4-GFP pick2=268;MEP2 cherry2=.;RPL19A GFP CP2=.;CIT2-GFP pick2=.;AGP1 GFP CP2=.;s288c autofluor=.
Nc1ccc2ccc3cccc[n+]3c2c1	.	224	.	191	.	s288c autofluor=.
CCN1CCN(c2ccc(N)cc2C)CC1	.	.	.	.	.	LAP4-GFP pick2=.;MEP2 cherry2=.;RPL19A GFP CP2=.;CIT2-GFP pick2=.;AGP1 GFP CP2=.
O=c1oc2ccccc2c(O)c1[C@H]1c2ccc(O)cc2Oc2c1c(=O)oc1ccccc21	.	.	243	.	.	s288c autofluor=.
C[n+]1c(-c2ccccc2)c2cc(N)ccc2c2ccc(N)cc21	.	.	.	.	.
